Experimental data from PubChem BioAssay.
Active and inactive are the calls of the source.

Legend:
[1] = optical density shifts of acrAB sulA E. coli – strain DRC41, OD650, 48 h, E. coli filamentation inducer project, primary screen (AID 1152); details: higher = more signal, called active from +8 up or from −8 down;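 further: E. coli MC1000 strain DRC41 lacking acrAB efflux pump and sulA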
[2] = probe aLefty1 binding on compound microarray – biochemical, small-molecule microarray, 635/667 nm fluorescence, primary screen (AID 1153); details: higher = more signal;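 further: score merges spot fluorescence with signal-to-noise ratio from the scanned slide images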
[3] = plasmodial surface anion channel blockers, osmotic lysis – cell-based, P. falciparum Indochina, OD700, 1 h, primary screen (AID 1154); details: P. falciparum Indochina infected RBC osmotic lysis, higher = more signal, called active from +8 up or from −8 down
[4] = plasmodial surface anion channel blockers, osmotic lysis – cell-based, P. falciparum Indochina, OD700, 2 h, primary screen (AID 1155);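 further: lysis reports solute entry through the parasite surface anion channel PSAC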; details: P. falciparum Indochina infected erythrocytes, higher = more signal, called active from +8 up or from −8 down
[5] = changes in parasitized red cell lysis, either direction – P. falciparum Indochina, OD700, 3 h, PSAC antagonist project, primary screen (AID 1156); details: P. falciparum-infected erythrocytes, osmotic lysis, higher = more signal, called active from +8 up or from −8 down
[6] = plasmodial surface anion channel blockers, osmotic lysis – cell-based, P. falciparum Indochina, OD700, 18 h, primary screen (AID 1157); details: P. falciparum Indochina infected erythrocytes, osmotic lysis OD700, 18 h; higher = more signal, called active from +8 up or from −8 down
[7] = S6 kinase pathway phospho-S6 level changes – cell-based, A549, cytoblot, luminescence, serum-stimulated, primary screen (AID 1158); details: 5 h, higher = more signal;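 further: serum-stimulated A549 lung adenocarcinoma cells; signal is phosphorylated S6 detected by cytoblot immunostaining with HRP secondary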
[8] = target: NADPH oxidase 2 (Homo sapiens) (UniProt P04839); assay: compounds shifting NOX2 Amplex Red fluorescence – cell-based, HEK293-NOX2, PMA-stimulated, NOX inhibitor project, primary screen (AID 1159); details: 45 min, higher = more signal, called active from +8 up or from −8 down; further: test concentration not given here
[9] = target: NADPH oxidase 4 (Homo sapiens) (UniProt Q9NPH5); assay: compounds shifting NOX4 Amplex Red fluorescence – cell-based, HEK293-NOX4, tetracycline-induced, NOX inhibitor project, primary screen (AID 1160); details: HEK293-NOX4, Amplex Red H2O2 fluorescence, 45 min; higher = more signal, called active from +8 up or from −8 down
[10] = target: NADPH oxidase 5 (Homo sapiens) (UniProt Q96PH1); assay: compounds shifting NOX5 Amplex Red fluorescence – cell-based, HEK293-NOX5, NOX inhibitor project, primary screen (AID 1161); details: HEK293-NOX5, ionomycin, 45 min, higher = more signal
NADPH oxidase 5 (Homo sapiens), sequence (Q96PH1 whole entry, looked up): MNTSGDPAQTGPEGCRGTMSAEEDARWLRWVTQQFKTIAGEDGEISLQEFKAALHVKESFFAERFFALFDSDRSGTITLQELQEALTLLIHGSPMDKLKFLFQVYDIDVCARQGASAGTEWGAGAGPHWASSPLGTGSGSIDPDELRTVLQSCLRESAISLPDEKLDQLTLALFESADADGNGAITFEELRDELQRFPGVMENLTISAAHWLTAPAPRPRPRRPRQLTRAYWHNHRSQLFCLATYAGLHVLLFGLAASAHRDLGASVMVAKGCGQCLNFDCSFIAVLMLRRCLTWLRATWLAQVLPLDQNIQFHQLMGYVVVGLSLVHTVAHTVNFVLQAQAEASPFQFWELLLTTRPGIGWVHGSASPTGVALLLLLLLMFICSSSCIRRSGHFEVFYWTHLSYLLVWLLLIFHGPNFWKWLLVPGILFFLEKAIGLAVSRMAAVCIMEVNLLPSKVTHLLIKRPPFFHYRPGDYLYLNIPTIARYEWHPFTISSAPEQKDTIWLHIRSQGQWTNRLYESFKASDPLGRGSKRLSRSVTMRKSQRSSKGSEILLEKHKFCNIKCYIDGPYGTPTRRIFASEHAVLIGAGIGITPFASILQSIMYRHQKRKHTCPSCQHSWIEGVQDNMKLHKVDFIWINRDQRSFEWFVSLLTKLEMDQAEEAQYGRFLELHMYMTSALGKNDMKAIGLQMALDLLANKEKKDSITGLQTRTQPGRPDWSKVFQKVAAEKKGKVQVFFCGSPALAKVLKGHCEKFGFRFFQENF

NADPH oxidase 2 (Homo sapiens), sequence (P04839 whole entry, looked up): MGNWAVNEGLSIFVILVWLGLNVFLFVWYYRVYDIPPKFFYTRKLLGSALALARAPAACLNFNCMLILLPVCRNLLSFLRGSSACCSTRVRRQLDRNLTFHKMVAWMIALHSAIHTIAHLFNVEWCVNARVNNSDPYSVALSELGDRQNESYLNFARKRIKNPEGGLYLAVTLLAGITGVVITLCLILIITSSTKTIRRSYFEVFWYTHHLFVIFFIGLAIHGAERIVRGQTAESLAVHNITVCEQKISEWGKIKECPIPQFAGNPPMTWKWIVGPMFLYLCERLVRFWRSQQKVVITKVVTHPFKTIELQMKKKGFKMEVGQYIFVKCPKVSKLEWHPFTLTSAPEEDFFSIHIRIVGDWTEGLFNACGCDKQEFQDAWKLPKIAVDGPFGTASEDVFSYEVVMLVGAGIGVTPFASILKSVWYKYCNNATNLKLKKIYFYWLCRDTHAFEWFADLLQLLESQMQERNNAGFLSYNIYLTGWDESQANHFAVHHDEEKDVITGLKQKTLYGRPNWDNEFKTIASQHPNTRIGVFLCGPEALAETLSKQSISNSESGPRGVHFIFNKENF
NADPH oxidase 4 (Homo sapiens), sequence (Q9NPH5 whole entry, looked up): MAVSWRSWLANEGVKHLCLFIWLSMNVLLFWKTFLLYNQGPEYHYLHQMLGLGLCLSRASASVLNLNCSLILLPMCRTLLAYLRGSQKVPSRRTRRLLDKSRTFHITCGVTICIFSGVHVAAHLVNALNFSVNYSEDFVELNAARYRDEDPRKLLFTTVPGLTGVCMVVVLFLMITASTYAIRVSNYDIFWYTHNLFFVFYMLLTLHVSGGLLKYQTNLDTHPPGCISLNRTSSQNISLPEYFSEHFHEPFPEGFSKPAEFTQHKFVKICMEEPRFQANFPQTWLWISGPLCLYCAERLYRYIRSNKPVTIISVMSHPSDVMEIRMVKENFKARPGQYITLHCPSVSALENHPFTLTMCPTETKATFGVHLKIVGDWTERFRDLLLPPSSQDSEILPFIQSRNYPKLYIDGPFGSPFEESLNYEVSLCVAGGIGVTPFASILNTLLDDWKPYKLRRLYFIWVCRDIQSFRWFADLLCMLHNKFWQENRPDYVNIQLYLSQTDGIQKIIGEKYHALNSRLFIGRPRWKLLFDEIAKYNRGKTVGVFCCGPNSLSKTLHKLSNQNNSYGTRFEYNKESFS

SMILES	z-score [1]	composite z-score [2]	z-score [3]	z-score [4]	z-score [5]	z-score [6]	z-score [7]	z-score [8]	z-score [9]	z-score [10]
COc1cc(NN2C(C(O)c3ccco3)C=CC3C(=O)N(c4ccccc4)C(=O)C32)cc(OC)c1OC (stereo not given)	-1.37 (inactive)	-0.441	0.886 (inactive)	-1.47 (inactive)	1.06 (inactive)	-1.28 (inactive)	1.29	-3.15 (inactive)	-4.23 (inactive)	-5.73
C=C(COC)C(=O)CC[C@@H](OC(C)=O)c1ccc(CO)o1	0.0488 (inactive)	0.0371	0.116 (inactive)	-0.47 (inactive)	0.195 (inactive)	-0.38 (inactive)	-0.142	0.663 (inactive)	0.0844 (inactive)	0.46
C=C(COC)/C(=C/C[C@@H](OC(=O)c1ccncc1)c1ccc(CO)o1)c1cc(C(=O)OC)ccc1OC	0.855 (inactive)	0.062	3.87 (inactive)	0.453 (inactive)	1.57 (inactive)	0.308 (inactive)	0.934	-0.631 (inactive)	-0.124 (inactive)	-0.495
COCCOC(=O)N1C(=O)[C@@]2(c3cc(C#Cc4ccc(OC)cc4)ccc31)[C@H](c1ccc(O)cc1)N1[C@H](c3ccccc3)[C@H](c3ccccc3)OC(=O)[C@H]1[C@@H]2C(=O)N1CCc2cc(OC)c(OC)cc2C1	0.892 (inactive)	0.134	1.92 (inactive)	1.19 (inactive)	0.401 (inactive)	0.827 (inactive)	0.035	0.478 (inactive)	0.398 (inactive)	1.08
CN(C)CCCC[C@@H]1NC(=O)[C@@H]2C[C@H](C(=O)NCCCCCCN)[C@H](c3cccc(OCCO)c3)N2C1=O	-0.3 (inactive)	1.1	3.07 (inactive)	0.198 (inactive)	1.87 (inactive)	0.105 (inactive)	0.292	0.956 (inactive)	1.14 (inactive)	0.941
C=CCC(OC(C)=O)[C@@H]1[C@@H](N(Cc2ccc(-c3ccccc3)cc2)C(=O)c2cccc3ccccc23)c2cc(OCCCO)ccc2N1C(=O)c1ccc(-c2ccccc2)cc1 (stereo not given in full)	0.82 (inactive)	0.46	0.353 (inactive)	1.06 (inactive)	-0.291 (inactive)	0.358 (inactive)	0.121	0.299 (inactive)	-0.394 (inactive)	-4.31
COCCOC(=O)N1C(=O)[C@@]2(c3cc(C#CCC(C(=O)OC)C(=O)OC)ccc31)[C@H](c1ccccc1OCCO)N1[C@H](c3ccccc3)[C@H](c3ccccc3)OC(=O)[C@H]1[C@@H]2C(=O)NC[C@H](O)c1ccccc1	-0.165 (inactive)	0.557	1.95 (inactive)	1.35 (inactive)	-0.0048 (inactive)	0.781 (inactive)	0.213	1.57 (inactive)	1.07 (inactive)	1.41
C=C(CCCC)/C(=C/C[C@@H](OC(=O)c1ccncc1)c1ccc(OCCO)cc1)c1cc(C(=O)OC)ccc1OC	0.4 (inactive)	-0.0984	17.3 (active)	3.18 (inactive)	1.85 (inactive)	0.969 (inactive)	0.377	-1.61 (inactive)	-0.665 (inactive)	-1.9
CC(C)N1C(=O)[C@@]2(Cc3ccccc31)c1ccccc1C(=O)N(Cc1ccccc1Cl)[C@H]2c1ccc(CO)cc1	0.581 (inactive)	-0.17	-0.0086 (inactive)	-0.513 (inactive)	1.23 (inactive)	-1.78 (inactive)	1.17	0.16 (inactive)	0.946 (inactive)	1.04
CCCCCN1CC=CC23O[C@@H]4/C=C\CCC(C)OC(=O)C4[C@H]2C(=O)N(C(C)CO)[C@@H]3C1=O (stereo not given in full)	0.585 (inactive)	0.0077	0.901 (inactive)	-0.356 (inactive)	0.847 (inactive)	0.355 (inactive)	-0.0749	0.642 (inactive)	-0.2 (inactive)	1.84
O=C1C[C@@](C(=O)NCCN2CCOCC2)(c2ccc([N+](=O)[O-])cc2)[C@@H](c2ccc(CO)cc2)N1CC12CC3CC(CC(C3)C1)C2	-3.18 (inactive)	0.394	4.51 (inactive)	1.23 (inactive)	1.24 (inactive)	0.548 (inactive)	0.101	-4.27 (inactive)	-2.56 (inactive)	-1.06
N#Cc1ccc(NN2C(C(O)C(c3ccccc3)c3ccccc3)C=CC3C(=O)N(c4ccccc4)C(=O)C32)cc1 (stereo not given)	-0.0948 (inactive)	0.651	5.66 (inactive)	0.96 (inactive)	0.891 (inactive)	1.24 (inactive)	0.151	-1.99 (inactive)	-2.82 (inactive)	-2.49
COc1ccc(-c2cc3c(c(-c4ccc(Oc5ccccc5)cc4)n2)[Si](C(C)C)(C(C)C)OC3)cn1	-1.14 (inactive)	0.0004	2.85 (inactive)	1.54 (inactive)	0.208 (inactive)	0.85 (inactive)	-0.837	0.476 (inactive)	0.412 (inactive)	0.179
CCOC(=O)C[C@H]1[C@H](OC(=O)c2ccc(-c3ccccc3)cc2)[C@@H](NC(=O)Cc2ccc(OC)cc2)c2cc(OCCCO)ccc2N1C(=O)c1ccccc1	-0.539 (inactive)	0.206	1.84 (inactive)	-0.259 (inactive)	0.438 (inactive)	0.285 (inactive)	1.3	-1.43 (inactive)	-1.72 (inactive)	-0.795
CCOC(=O)C[C@H]1[C@H](OC(=O)c2cc3ccccc3oc2=O)[C@@H](NC(=O)c2ccccc2)c2cc(OCCCO)ccc2N1C(=O)c1ccc2ccccc2n1	0.0582 (inactive)	-0.0969	10.4 (active)	1.33 (inactive)	1.17 (inactive)	0.599 (inactive)	-0.253	0.543 (inactive)	0.43 (inactive)	1.44
O=C(c1ccccc1)N1C(=O)[C@@]2(Cc3ccccc31)N=C(c1ccc(OCCCO)cc1)O[C@H]2c1ccccc1	-0.632 (inactive)	0.554	14.6 (active)	2.37 (inactive)	3.04 (inactive)	1.03 (inactive)	-0.256	-0.595 (inactive)	-0.0485 (inactive)	-1.74
CNS(=O)(=O)c1ccc(C)cc1	2.78 (inactive)	-0.371	-0.699 (inactive)	-1.07 (inactive)	-0.886 (inactive)	-2.23 (inactive)	0.929	2.36 (inactive)	0.878 (inactive)	0.669
COCCOC(=O)N1C(=O)[C@@]2(c3cc(C#CCC(C(=O)OC)C(=O)OC)ccc31)[C@H](C(=O)Nc1nc3ccccc3s1)[C@H]1C(=O)O[C@H](c3ccccc3)[C@H](c3ccccc3)N1[C@@H]2c1ccccc1OCCO	0.275 (inactive)	0.212	11.2 (active)	2.85 (inactive)	0.599 (inactive)	2.31 (inactive)	0.0413	0.652 (inactive)	0.671 (inactive)	0.234
COc1cc2c(cc1O)C(C1CC1)N(Cc1sc3ccccc3c1Cl)CC2 (stereo not given)	-1.54 (inactive)	-0.0162	13.1 (active)	3.41 (inactive)	-0.449 (inactive)	1.33 (inactive)	-0.0956	-4.57 (inactive)	-2.68 (inactive)	-3.45
Cc1ccc([C@@H]2C[C@@H](Sc3ccccc3)[C@H](C(=O)O)CN2S(=O)(=O)c2ccc(C)cc2)cc1	-1.07 (inactive)	0.481	1.87 (inactive)	0.835 (inactive)	-1.16 (inactive)	0.759 (inactive)	-0.512	2.06 (inactive)	-1.97 (inactive)	-0.41
C[N+](C)(C)CCCCCCNC(=O)[C@@H]1C[C@@H]2C(=O)N[C@@H](Cc3ccccc3)C(=O)N2[C@@H]1c1cccc(OCCO)c1	1.49 (inactive)	0.0588	10.1 (active)	1.34 (inactive)	1.42 (inactive)	0.349 (inactive)	0.0757	1.39 (inactive)	1.66 (inactive)	1.05
